The list is not random: actives were taken first. Their share in the collection is about 19%.
IL-1B inflam inh: inhibitors of inflammasome signaling (IL-1 beta secretion). activity change, % at 57.5 µM. AID 743279. actives 4.7% (n = 360,000). THP-1 LPS/ATP IL-1B secretion, AlphaLISA, 16 h; stronger effect = lower value; in the data active means activity change below about -50%; inconclusive means mostly about -30% to -49%; further: on the % scale 0 is the no-effect control and ±100 the full control effect
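THP-1 cells pretreated 1 hr with compounds (up to 57.5 uM final), then stimulated with LPS (250 ng/mL final) plus ATP (1.25 mM final); secreted IL-1B measured by AlphaLISA after 16 hr, decreased signal indicating inhibition.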
HepG2 tox: counter-screen for TGF-b inhibitors: cytotoxicity in HepG2 cells | AID 588856 | Potency, µM (doses to about 46.1 µM), for inactives: at the highest dose activity change, negative = cytotoxicity, usual class: cytotoxic | actives 0.76% (n = 410,000) | HepG2 CAGA-GFP viability, ATP luminescence, 18 h; further: potency means the concentration at half of the fitted maximal effect
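CellTiter-Glo luminescence gave cytotoxicity after 18 hours at 37 degrees C. The cells were HepG2 CAGA-GFP in 1% FBS DMEM, stimulated with 500 pg/mL TGF-beta after compound addition. %Activity was normalised to no-cell wells (complete cell-killing) and DMSO (no toxicity), and curves were fitted and classified.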
TDP1 cell noCPT: qHTS for Inhibitors of human tyrosyl-DNA phosphodiesterase 1 (TDP1): qHTS in cells in absence of CPT. DT40 Tdp1-/- hTDP1 cells, no CPT, ATP luminescence, 48 h. Potency, µM (top dose mostly 46.2 µM), inactives show at the highest dose activity change, negative = growth inhibition, actives largely listed as inhibitors. actives 15% (n = 420,000); further: potency means the concentration at half of the fitted maximal effect; on the % scale 0 is the no-effect control and ±100 the full control effect; nearly all actives have a fitted effect of over 55% in size
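Growth of hTDP1-complemented DT40 Tdp1-knockout cells is measured by ATP luminescence after at least 48 hr compound exposure at 37 °C, with DMSO substituting for the 20 nM CPT used in the parallel screen.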
DT40 TDP1 CPT: DT40-hTDP1 cell growth loss with CPT; chicken DT40 Tdp1-/-;hTDP1 cells + 20 nM CPT, ATP luminescence, 48 h; actives 12% (n = 420,000); Potency, µM (highest dose often 46.2 µM), for the others: at the highest dose activity change, negative = growth inhibition, usual class: inhibitors; further: potency means the concentration at half of the fitted maximal effect; on the % scale 0 is the no-effect control and ±100 the full control effect; nearly all actives have a fitted effect of over 55% in size
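Cell growth measured by CellTiter-Glo luminescence after a minimum 48 h, 37 C compound exposure with 20 nM CPT in Tdp1-knockout DT40 cells stably expressing hTDP1, seeded 400/well; qHTS titration format.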
TGFb inhibitor: TGF-b pathway inhibition; HepG2 CAGA-GFP TGF-b/SMAD3 reporter, GFP fluorescence, 18 h; TGF-beta stimulated, 500 pg/mL final; Potency, µM (doses to about 46.1 µM), for the others: at the highest dose activity, negative = inhibition, hits mostly inhibitors; actives 1.2% (n = 410,000); AID 588855; further: potency means the concentration at half of the fitted maximal effect; on the % scale 0 is the no-effect control and ±100 the full control effect; nearly all actives have a fitted effect of over 65% in size
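HEPG2 CAGA-GFP, 1000 cells/well; 2 h settle, 37 C; cpd via pin tool; TGF-b 500 pg/mL final; 18 h, 37 C; GFP imaging ex488/em500-530; %Activity normalised to -TGF-b and +DMSO controls; CRC fit, curve class.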
S-ASM inh: blocks human secretory acid sphingomyelinase; P17405; placental ASM, HMU-PC fluorogenic substrate, 60 min; Potency, µM (series often up to 57.5 µM), for the others: at the top dose activity change, negative = inhibition, usual class: inhibitors; actives 0.006% (n = 340,000); further: potency means the concentration at half of the fitted maximal effect
Target sequence (P17405 47-631 limits assumed): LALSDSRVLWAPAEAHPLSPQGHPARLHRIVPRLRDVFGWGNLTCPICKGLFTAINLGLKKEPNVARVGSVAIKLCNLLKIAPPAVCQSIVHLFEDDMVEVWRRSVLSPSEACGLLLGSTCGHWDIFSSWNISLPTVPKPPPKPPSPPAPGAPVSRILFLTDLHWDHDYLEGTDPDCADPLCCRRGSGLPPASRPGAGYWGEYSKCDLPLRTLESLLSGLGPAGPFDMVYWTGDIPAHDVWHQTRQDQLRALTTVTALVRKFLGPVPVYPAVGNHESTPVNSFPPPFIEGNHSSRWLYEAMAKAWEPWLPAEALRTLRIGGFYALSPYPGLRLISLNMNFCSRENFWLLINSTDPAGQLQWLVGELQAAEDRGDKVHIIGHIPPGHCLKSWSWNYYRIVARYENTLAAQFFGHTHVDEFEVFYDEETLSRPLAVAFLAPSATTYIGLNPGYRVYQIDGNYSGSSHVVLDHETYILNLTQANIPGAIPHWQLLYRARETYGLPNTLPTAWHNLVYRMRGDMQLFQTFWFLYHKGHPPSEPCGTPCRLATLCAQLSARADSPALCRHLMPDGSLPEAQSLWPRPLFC
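Human placenta-derived ASM enzyme was preincubated with compound for 10 minutes at room temperature, then given fluorogenic substrate HMU-PC0 (9 uM final) for 60 minutes at 37 °C; a pH 10 stop preceded fluorescence reading at Ex 386/Em 447 nm.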
Active calls of the source: *; i = inactive; ? = inconclusive; / = no result shown; [ ] = dose if it differs, or a comment. Unless noted, the call rests on the fitted dose curve; in most records, active means well fitted curve in the direction sought with a large enough effect; inconclusive means small, poorly fitted or top-dose-only effect, or another doubt; inactive means no such curve, though single readings can be large; an effect the other way counts as inactive or inconclusive.

SMILES | IL-1B inflam inh | HepG2 tox | TDP1 cell noCPT | DT40 TDP1 CPT | TGFb inhibitor | S-ASM inh
COCCNC(=S)N1CCN(c2nc(-c3ccccc3)cs2)CC1 | -10.8 | -13.1% | 18.4µM* | ? | ? | -4.0%
O=C(NCc1ccco1)c1csc(Nc2ccccc2Cl)n1 | -4.8 | 0.7% | -20.8% | ? | -5.3% | -1.4%
O=S(=O)(c1cccs1)N1CCN(c2ccc(Cl)cc2)CC1 | -11.1 | -14.2% | -23.2% | 6.3% | -1.2% | -4.9%
O=C1CCN(Cc2cccnc2)CCN1[C@H](CO)Cc1ccccc1 | -15.6 | -43.2% | -21.5% | -8.8% | -23.3% | 12.5%
CN(C)S(=O)(=O)n1cc(/C=C(\NC(=O)c2ccccc2)C(=O)NCCN2CCOCC2)c2ccccc21 | 7.9 | -16.1% | -13.1% | -19.2% | -16.0% | 5.2%
O=C(OCc1ccc(F)cc1)c1cc(=O)c2ccccc2o1 | -13.7 | -3.2% | 1.0% | -2.8% | 7.7% | -0.4%
CCOC(=O)c1cc2c(=O)n3cccc(C)c3nc2n(CCCOC)c1=NC(=O)c1cccnc1 | ? | -16.9% | 23.1µM* | -27.8% | 31.8% | i
CCc1nc2ccc(C(=O)N(C)Cc3ccccc3)cn2c1N(C)CCCc1ccccc1 | -26.1 | -53.4% | 13µM* | ? | ? | /
CN(C)S(=O)(=O)c1ccc(S(=O)(=O)Nc2ccc3c(c2)oc2ccccc23)cc1 | 21.0 | -33.8% | ? | -27.3% | 11.2µM* | ?
COc1cc(CNC(=O)c2cnc3c(-c4cccc(C)c4)c(C)nn3c2C)cc(OC)c1OC | / | -9.7% | 16.4µM* | 11.6µM* | -9.6% | /
COc1ccc(N(C)S(=O)(=O)c2cccc(C(=O)NCc3ccc(C)cc3)c2)cc1 | -59.2* | -30.1% | ? | ? | ? | -4.1%
CCOc1ccccc1NC(=O)C(=O)CC(=O)c1cccc(OC)c1 | 18.3 | 15.7% | ? | ? | 15.6% | -3.5%
COC(=O)c1ccc2nc(-c3ccco3)c(Cc3ccc(OC)cc3C)n2c1 | -18.3 | -30.7% | ? | ? | 12.6µM* | /
COC(=O)C[C@H]1C=C[C@H](NS(=O)(=O)c2cn(C)cn2)[C@@H](CO)O1 | 31.4 | / | -1.7% | -6.1% | / | /
O=c1c2cc3c(nc2ncn1Cc1ccccc1F)CCCC3 | / | 0.1% | ? | 18.4µM* | -15.2% | /
CCC(=O)NC(c1cc(Cl)c2cccnc2c1O)C(C)C (stereo unspecified) | / | -42.3% | / | / | 2.82µM* | 4.0%
COc1ccc(NC(=O)CCN2CCC(C)CC2)cc1 | 0.0 | 3.4% | 4.5% | -4.8% | -2.6% | -1.5%
Cc1cccn2c(=O)cc(COc3ccc(NC(=O)COc4ccc(F)cc4)cc3)nc12 | / | 7.8% | -20.6% | ? | 18.4% | /
COCn1c(-c2ccc(OC)cc2)nc2ccccc21 | -20.3 | -48.1% | -27.3% | -11.0% | -15.2% | 0.1%
CCOC(=O)/C(=N/Nc1ccc(Br)cc1)N1CC(C)OC(C)C1 (stereo unspecified) | -15.3 | -2.2% | ? | 8.6% | -0.6% | -0.2%
COc1ccc(C2(O)C(=O)Nc3ccc(C)cc32)cc1 (stereo unspecified) | 25.1 | -20.3% | 4.1% | 6.6% | 0.9% | 2.9%
O=C(NCc1ccc(F)cc1)c1c2c(nc3ccccc13)CCC2 | 12.4 | 0.6% | ? | ? | 0.0% | 195.9%
COc1cc(OC)cc(C(=O)Nc2ccc(S(=O)(=O)Nc3ccccn3)cc2)c1 | 11.5 | 2.3% | -21.5% | -3.2% | -4.5% | -0.8%
CCCCC(=O)Nc1ccccc1C(=O)OCc1cc(=O)n2nc(C3CCCCC3)sc2n1 | / | -31.9% | -28.8% | ? | ? | /
CC(C)(C)OC(=O)N1CCC[C@H]1c1nnc(SCc2ccccc2Cl)o1 | -0.4 | -1.6% | ? | ? | ? | -0.4%
SMILES | IL-1B inflam inh | HepG2 tox | TDP1 cell noCPT | DT40 TDP1 CPT | TGFb inhibitor | S-ASM inh
COC(=O)c1ccc(Nc2nc(-c3ccncc3)nc3ccccc23)cc1 | 23.2 | -1.2% | 4.2% | -18.6% | 45.5% | 19.6%
COC(=O)c1ccc(N2C(c3cc(OC)cc(OC)c3)=Cc3ccc(OC)cc3C2CC(=O)c2ccco2)cc1 (stereo unspecified) | -8.4 | / | ? | ? | / | /
Cc1ccc(-n2ncc(C(=O)NCCN3CCc4ccccc4C3)c2C2CCNCC2)cc1C | / | -22.8% | 20.6µM* | 20.6µM* | 14.7% | /
COC(=O)C1CCN(C(=O)COC(=O)[C@@H]2CC(O)CN2S(=O)(=O)c2ccc3c(c2)OCCO3)CC1 (stereo partly specified) | 4.9 | 8.6% | 0.6% | 4.8% | 3.9% | 1.9%
COc1cccc(S(=O)(=O)N(C)C[C@@H]2OCc3cnnn3CCCC(=O)N([C@@H](C)CO)C[C@@H]2C)c1 | 18.1 | 0.7% | 0.2% | -11.6% | -5.2% | /
Cc1cc(N2CCN(c3ncccn3)CC2)nc2c(C)cccc12 | 39.9 | -28.4% | 14.6µM* | ? | -26.6% | 21.6%
COc1cc(C)ccc1OCC(=O)OCC(=O)c1[nH]c(C)c(C(C)=O)c1C | 13.4 | 5.1% | -20.2% | 1.3% | -29.5% | -2.6%
Cc1ccc(-c2nnc3n2N=C(c2ccc(Br)cc2)CS3)cc1 | -19.6 | -16.9% | ? | 23.1µM* | -4.1% | -1.8%
COc1ccc(CCNC(=O)c2ccc3c(c2)ncn3-c2ccc(C(C)C)cc2)cc1OC | / | -37.7% | 18.4µM* | 10.3µM* | ? | /
CCN1C(=O)[C@H]2[C@@H](c3ccc(-c4cccc(Cl)c4)c(OC)c3)N[C@@](C)(C(=O)OC)[C@H]2C1=O | -7.3 | -33.8% | ? | 13µM* | -14.7% | -0.9%
Cc1oc(-c2cccc(Br)c2)nc1Cn1c(SCc2cccc(F)c2)nc2cccnc21 | / | -11.2% | 20.6µM* | ? | ? | /
O=C(CCN1C(=O)/C(=C\C=C\c2ccccc2)SC1=S)Nc1ccc(C(=O)O)cc1 | -54.8* | -15.5% | 4.2% | -3.4% | 0.3% | -16.0%

Source: PubChem BioAssay (National Center for Advancing Translational Sciences (NCATS))
